Reference: PubChem BioAssay (EPA / NIEHS)
Values joined by “and” are separate entries in the source; they are usually repeats but may differ in a detail not shown here. Identical values can stand only once. Records with an inconclusive call do not appear. Active and inactive are the calls of the source. How the source made its calls, unless noted: active means hit-call score of the fitted dose curve at least 0.9, where 1 is the maximum; inactive means score below 0.9.

What was measured:
[1] = target: Nuclear respiratory factor 1 (Homo sapiens) (UniProt Q16656); experiment: ATG_NRF1_CIS: Attagene CIS-FACTORIAL HepG2 Assay for human Nuclear Respiratory Factor 1 (NRF1) Orphan Gene (AID 2282987); conditions: HepG2 NRF1 cis-element reporter, Attagene multiplex; actives raise or lower the signal
Procedure, shortened: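 Measured: fluorescent reporter-specific RT-PCR products from transfected HepG2 cells, separated by capillary electrophoresis. Exposure lasted 24 h. Analysis used bidirectional curve fitting with DMSO as negative control.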

[2] = ATG_NFI_CIS: Attagene CIS-FACTORIAL HepG2 Assay for human Nuclear Factor I (NFI) (AID 2282989); conditions: HepG2 cis-regulatory reporter, NFI response element transcription; actives raise or lower the signal
Procedure, shortened: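 After transient transfection of HepG2 with cis-promoter reporter constructs and 24 h dosing, RNA is reverse-transcribed, amplified, 6-FAM end-labelled and HpaI-digested before capillary analysis. Bidirectional curve fitting against DMSO.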

[3] = target: Myc proto-oncogene protein (Homo sapiens) (UniProt P01106); experiment: ATG_Myc_CIS: Attagene CIS-FACTORIAL HepG2 Assay for human Myelocytomatosis (Myc) Proto-Oncogene Transcription Factor (AID 2282990); conditions: HepG2, Attagene cis-reporter transcription factor activity; actives raise or lower the signal
Procedure, shortened: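 Multiplexed cis-reporter transcription in HepG2 cells after 24 h chemical treatment. Reporter mRNA measured by RT-PCR and capillary electrophoresis fluorescence; activity fitted bidirectionally against DMSO control.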

[4] = ATG_NF_kB_CIS: Attagene CIS-FACTORIAL HepG2 Assay for human Nuclear Factor Kappa B (NF-kB) (AID 2282991); conditions: HepG2 Attagene cis-factorial NF-kB reporter mRNA; actives raise or lower the signal
Procedure, shortened: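 Fluorescence of labelled RT-PCR products separated by capillary electrophoresis gives reporter mRNA levels from transfected HepG2 cells exposed 24 h; values are fitted in both directions relative to DMSO.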

[5] = ATG_NRF2_ARE_CIS: Attagene CIS-FACTORIAL HepG2 Assay for human Nuclear Factor Erythroid 2 Related Factor 2 (NFR2) response to Antioxidant Response Elements (ARE) (AID 2282992); conditions: HepG2 Attagene ARE/NRF2 reporter, transcription factor activity; actives raise or lower the signal
Procedure, shortened: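 Transient MRTU transfection of HepG2; 24 h compound exposure; TriZol RNA, RT with oligo(dT), PCR, 6-FAM primer extension, HpaI cut, CE. Bidirectional fit vs DMSO.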

[6] = ATG_Oct_MLP_CIS: Attagene CIS-FACTORIAL HepG2 Assay for human Octamer-Binding Transcription Factor (Oct) (AID 2282993); conditions: HepG2 Attagene cis-factorial Oct reporter, mRNA; actives raise or lower the signal
Procedure, shortened: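 Cells of the HepG2 line express promoter-controlled reporter sequences whose mRNA levels, after 24 h treatment, are measured by RT-PCR and capillary electrophoresis. Increases and decreases are scored relative to DMSO.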

[7] = target: Cellular tumor antigen p53 (Homo sapiens) (UniProt P04637); experiment: ATG_p53_CIS: Attagene CIS-FACTORIAL HepG2 Assay for human p53 Transcription Factor (AID 2282994); conditions: HepG2 p53 cis-element reporter, Attagene mRNA; actives raise or lower the signal
Procedure, shortened: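 HepG2, transient MRTU transfection (cis promoter elements, endogenous TFs); 24 h dosing; RNA isolation, RT-PCR, 6-FAM primer extension, HpaI digest, CE fluorescence; bidirectional fit vs DMSO.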

[8] = BSK_3C_TissueFactor: BioMAP Diversity Plus: 3C Assay for Tissue Factor Biomarker Activity (AID 2282997); conditions: BioMAP 3C HUVEC, tissue factor biomarker readout; actives raise or lower the signal
Procedure, shortened: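 Values derive from bidirectional curve fitting against DMSO of Tissue Factor ELISA signals, taken 24 h after dosing primary human umbilical vein endothelial cells.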

[9] = BSK_3C_uPAR: BioMAP Diversity Plus: 3C Assay for Urokinase-type plasminogen activator receptor (uPAR) Biomarker Activity (AID 2282998); conditions: BioMAP 3C HUVEC, uPAR biomarker ELISA; actives raise or lower the signal
Procedure, shortened: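 Endothelial primary cells of human umbilical vein origin received test chemical; 24 h later uPAR was assayed by ELISA. Fitting was bidirectional, DMSO as negative control.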

[10] = BSK_3C_VCAM1: BioMAP Diversity Plus: 3C Assay for Vascular cell adhesion molecule 1 (VCAM1) Biomarker Activity (AID 2282999); conditions: BioMAP 3C HUVEC, VCAM1 ELISA, cytokine-stimulated; actives raise or lower the signal
Procedure, shortened: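 Human umbilical vein endothelial cells were dosed with compound for 24 h, after which cell-surface VCAM-1 was quantified by ELISA. Bidirectional curve fitting used DMSO as negative control and activity baseline.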

[11] = BSK_4H_Eotaxin3: BioMAP Diversity Plus: 4H Assay for Eotaxin 3 Biomarker Activity (AID 2283000); conditions: primary human endothelial cells (HUVEC); actives raise or lower the signal
Procedure, shortened: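 Endothelial primary cells (human umbilical vein) exposed to compound for 24 h. ELISA detection of Eotaxin-3.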

[12] = read-out: Intercellular Adhesion Molecule 1 (ICAM1), ICAM1 (gene 3383); experiment: BSK_3C_ICAM1: BioMAP Diversity Plus: 3C Assay for Intercellular Adhesion Molecule 1 (ICAM1) Biomarker Activity (AID 2283003); conditions: primary human endothelial cells (HUVEC); actives raise or lower the signal
Procedure, shortened: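 Human vascular endothelial primary cells, 3C conditions, 24 h treatment. ICAM-1 by ELISA.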

[13] = BSK_3C_Proliferation: Cell Proliferation Assessment in the BioMAP Diversity Plus: 3C Assay (AID 2283006); conditions: primary human endothelial cells (HUVEC);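 on AC50: potency may reflect either rise or fall in cell number versus DMSO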
Procedure, shortened: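 Proliferation of human vascular endothelial primary cells after 48 h dosing, quantified as SRB-stained protein at 560 nm relative to DMSO.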

[14] = target: Peroxisome proliferator-activated receptor gamma (Homo sapiens) (UniProt P37231); experiment: ATG_PPARg_TRANS: Attagene TRANS-FACTORIAL HepG2 Assay for human Peroxisome Proliferator-activated Receptor-gamma (PPARg) (AID 2283007; active means hit-call score of the fitted dose curve at least 0.9, where 1 is the maximum)
Procedure, shortened: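 Twenty-four hours after chemical dosing of transiently transfected HepG2 cells, isolated RNA was converted to cDNA, reporter sequences amplified and 6-FAM-labelled, then HpaI-digested and analysed by capillary electrophoresis. Signal increase against DMSO was fitted.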

[15] = target: Nuclear receptor subfamily 1 group I member 2 (Homo sapiens) (UniProt O75469); experiment: ATG_PXR_TRANS: Attagene TRANS-FACTORIAL HepG2 Assay for human Pregnane X Receptor (PXR) (AID 2283008; active means hit-call score of the fitted dose curve at least 0.9, where 1 is the maximum)
Procedure, shortened: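 Read-out is fluorescence of labelled reporter cDNA fragments separated by capillary electrophoresis after RT-PCR and HpaI digestion. Source: HepG2 cells carrying PXR-GAL4/UAS reporter constructs, treated 24 h; activity fitted upward relative to DMSO.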

[16] = target: human Retinoic Acid Receptor gamma (RARg), RARG (gene 5916) (UniProt P13631); experiment: ATG_RARg_TRANS: Attagene TRANS-FACTORIAL HepG2 Assay for human Retinoic Acid Receptor gamma (RARg) (AID 2283009; active means hit-call score of the fitted dose curve at least 0.9, where 1 is the maximum)
Procedure, shortened: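 HepG2, RARg-GAL4 TRANS system, 24 h exposure; reporter mRNA by RT-PCR + CE fluorescence; increase over DMSO.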

[17] = target: Retinoic acid receptor alpha (Homo sapiens) (UniProt P10276); experiment: ATG_RARa_TRANS: Attagene TRANS-FACTORIAL HepG2 Assay for human Retinoic Acid Receptor alpha (RARa) (AID 2283005; active means hit-call score of the fitted dose curve at least 0.9, where 1 is the maximum)
Procedure, shortened: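 HepG2 cells transiently transfected with multiple reporter units expressing chimeric RARα-GAL4 fusion, with GAL4-UAS-driven reporters. After 24 h compound exposure, reporter mRNA induction quantified by RT-PCR and capillary electrophoresis with fluorescent labeling; gain-of-signal fitted relative to DMSO control.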

[18] = target: human Retinoic Acid Receptor beta (RARb), RARB (gene 5915) (UniProt P10826); experiment: ATG_RARb_TRANS: Attagene TRANS-FACTORIAL HepG2 Assay for human Retinoic Acid Receptor beta (AID 2283004; active means hit-call score of the fitted dose curve at least 0.9, where 1 is the maximum)
Procedure, shortened: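 HepG2, transient MRTU transfection, NR–Gal4 chimera, 24 h treatment; RT-PCR plus CE fluorescence detection of reporter mRNA; gain of signal vs DMSO.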

[19] = target: human Peroxisome Proliferator-activated Receptor alpha (PPARa), PPARA (gene 5465) (UniProt Q07869); experiment: ATG_PPARa_TRANS: Attagene TRANS-FACTORIAL HepG2 Assay for human Peroxisome Proliferator-activated Receptor alpha (PPARa) (AID 2283001; active means hit-call score of the fitted dose curve at least 0.9, where 1 is the maximum)
Procedure, shortened: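 HepG2 cells transiently transfected with multiplexed GAL4-UAS reporter units and chimeric NR-Gal4 constructs were dosed for 24 h. Reporter mRNA was measured by RT-PCR with fluorescent labelling and capillary electrophoresis; gain of signal fitted against DMSO.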

[20] = target: human Peroxisome Proliferator-activated Receptor delta (PPARd), PPARD (gene 5467) (UniProt Q03181); experiment: ATG_PPARd_TRANS: Attagene TRANS-FACTORIAL HepG2 Assay for human Peroxisome Proliferator-activated Receptor delta (PPARd) (AID 2283002; active means hit-call score of the fitted dose curve at least 0.9, where 1 is the maximum)
Procedure, shortened: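 Multiplexed trans-activation format: HepG2 liver cells expressing exogenous NR-Gal4 chimeras and GAL4-UAS reporters were exposed for 24 h. Reporter mRNA was detected by RT-PCR with capillary electrophoresis fluorescence; activity fitted as gain of signal relative to DMSO.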

Measured: AC50

Nuclear receptor subfamily 1 group I member 2 (Homo sapiens), sequence (O75469 whole entry, looked up, the tested form may be a part): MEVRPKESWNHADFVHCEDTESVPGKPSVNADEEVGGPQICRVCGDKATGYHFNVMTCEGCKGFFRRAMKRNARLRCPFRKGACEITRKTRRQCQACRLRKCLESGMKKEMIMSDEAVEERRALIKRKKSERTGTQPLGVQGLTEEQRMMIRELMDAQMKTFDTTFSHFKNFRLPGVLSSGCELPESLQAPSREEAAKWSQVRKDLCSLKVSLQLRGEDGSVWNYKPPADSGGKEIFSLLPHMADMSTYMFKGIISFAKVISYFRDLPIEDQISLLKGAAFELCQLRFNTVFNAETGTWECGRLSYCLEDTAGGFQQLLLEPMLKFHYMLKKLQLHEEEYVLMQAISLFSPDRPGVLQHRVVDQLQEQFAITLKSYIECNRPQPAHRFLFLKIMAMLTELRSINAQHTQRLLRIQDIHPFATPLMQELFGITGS
Myc proto-oncogene protein (Homo sapiens), sequence (P01106 whole entry, looked up): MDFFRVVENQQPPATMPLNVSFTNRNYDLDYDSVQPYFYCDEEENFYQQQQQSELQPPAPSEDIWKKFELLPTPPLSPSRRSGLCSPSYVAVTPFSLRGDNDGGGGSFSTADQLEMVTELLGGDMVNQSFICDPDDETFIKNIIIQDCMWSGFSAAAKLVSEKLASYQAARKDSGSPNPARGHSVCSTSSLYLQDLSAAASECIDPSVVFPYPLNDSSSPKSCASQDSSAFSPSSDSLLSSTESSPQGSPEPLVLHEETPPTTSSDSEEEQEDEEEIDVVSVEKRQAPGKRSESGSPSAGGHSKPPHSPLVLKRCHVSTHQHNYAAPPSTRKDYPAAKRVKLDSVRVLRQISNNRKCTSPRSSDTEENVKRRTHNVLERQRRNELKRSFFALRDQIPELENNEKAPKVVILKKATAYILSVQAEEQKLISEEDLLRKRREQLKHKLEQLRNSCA
human Retinoic Acid Receptor gamma (RARg), RARG (gene 5916), sequence (P13631 whole entry, looked up, the tested form may be a part): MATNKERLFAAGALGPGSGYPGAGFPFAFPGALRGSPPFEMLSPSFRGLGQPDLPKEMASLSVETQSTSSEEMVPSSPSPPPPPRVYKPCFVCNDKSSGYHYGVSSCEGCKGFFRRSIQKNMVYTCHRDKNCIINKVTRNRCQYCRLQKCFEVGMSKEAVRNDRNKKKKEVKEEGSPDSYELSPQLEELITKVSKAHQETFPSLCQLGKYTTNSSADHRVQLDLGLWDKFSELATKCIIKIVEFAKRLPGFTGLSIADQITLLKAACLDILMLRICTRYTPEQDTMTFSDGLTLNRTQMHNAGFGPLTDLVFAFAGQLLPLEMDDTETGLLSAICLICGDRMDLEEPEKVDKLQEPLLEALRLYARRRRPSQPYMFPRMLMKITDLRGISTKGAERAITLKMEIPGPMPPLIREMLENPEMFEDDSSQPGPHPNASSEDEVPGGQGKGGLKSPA
Cellular tumor antigen p53 (Homo sapiens), sequence (P04637 whole entry, looked up): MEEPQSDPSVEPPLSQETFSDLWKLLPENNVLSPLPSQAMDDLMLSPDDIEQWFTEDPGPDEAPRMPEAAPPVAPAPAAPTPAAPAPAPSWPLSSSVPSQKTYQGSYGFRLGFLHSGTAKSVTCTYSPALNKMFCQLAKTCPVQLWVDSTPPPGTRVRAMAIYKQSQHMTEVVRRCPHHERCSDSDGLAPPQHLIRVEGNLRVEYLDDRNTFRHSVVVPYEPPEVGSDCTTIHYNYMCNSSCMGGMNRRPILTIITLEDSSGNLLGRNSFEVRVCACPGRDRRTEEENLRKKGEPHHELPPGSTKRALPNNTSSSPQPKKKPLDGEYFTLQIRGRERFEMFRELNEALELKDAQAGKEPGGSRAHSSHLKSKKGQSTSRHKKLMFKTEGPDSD
Nuclear respiratory factor 1 (Homo sapiens), sequence (Q16656 whole entry, looked up): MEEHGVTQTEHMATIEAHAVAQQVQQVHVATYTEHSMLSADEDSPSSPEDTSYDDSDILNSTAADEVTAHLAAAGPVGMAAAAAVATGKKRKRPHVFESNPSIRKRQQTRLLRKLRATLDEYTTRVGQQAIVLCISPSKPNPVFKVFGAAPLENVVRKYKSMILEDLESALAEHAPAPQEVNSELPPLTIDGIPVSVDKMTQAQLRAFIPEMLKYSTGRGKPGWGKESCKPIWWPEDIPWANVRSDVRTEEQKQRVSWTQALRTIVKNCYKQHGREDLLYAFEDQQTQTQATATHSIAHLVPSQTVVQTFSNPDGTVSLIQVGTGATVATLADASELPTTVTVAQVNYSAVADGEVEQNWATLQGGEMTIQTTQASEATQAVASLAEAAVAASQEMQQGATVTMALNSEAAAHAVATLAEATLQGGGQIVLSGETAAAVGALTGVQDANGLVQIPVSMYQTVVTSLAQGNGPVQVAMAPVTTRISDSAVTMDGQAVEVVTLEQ
human Peroxisome Proliferator-activated Receptor alpha (PPARa), PPARA (gene 5465), sequence (Q07869 whole entry, looked up, the tested form may be a part): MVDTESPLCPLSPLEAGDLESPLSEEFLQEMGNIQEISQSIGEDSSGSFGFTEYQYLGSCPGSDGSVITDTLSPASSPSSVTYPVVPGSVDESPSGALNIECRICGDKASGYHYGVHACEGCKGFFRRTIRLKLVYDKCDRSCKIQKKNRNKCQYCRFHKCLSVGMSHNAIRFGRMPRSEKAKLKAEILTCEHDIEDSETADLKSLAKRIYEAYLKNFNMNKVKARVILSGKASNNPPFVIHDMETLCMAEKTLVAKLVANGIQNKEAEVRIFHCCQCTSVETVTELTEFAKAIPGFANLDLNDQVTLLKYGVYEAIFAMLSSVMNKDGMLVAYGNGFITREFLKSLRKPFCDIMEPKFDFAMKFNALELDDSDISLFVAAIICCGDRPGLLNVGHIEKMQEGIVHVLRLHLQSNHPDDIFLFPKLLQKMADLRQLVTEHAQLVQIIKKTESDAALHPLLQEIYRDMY
Peroxisome proliferator-activated receptor gamma (Homo sapiens), sequence (P37231 whole entry, looked up): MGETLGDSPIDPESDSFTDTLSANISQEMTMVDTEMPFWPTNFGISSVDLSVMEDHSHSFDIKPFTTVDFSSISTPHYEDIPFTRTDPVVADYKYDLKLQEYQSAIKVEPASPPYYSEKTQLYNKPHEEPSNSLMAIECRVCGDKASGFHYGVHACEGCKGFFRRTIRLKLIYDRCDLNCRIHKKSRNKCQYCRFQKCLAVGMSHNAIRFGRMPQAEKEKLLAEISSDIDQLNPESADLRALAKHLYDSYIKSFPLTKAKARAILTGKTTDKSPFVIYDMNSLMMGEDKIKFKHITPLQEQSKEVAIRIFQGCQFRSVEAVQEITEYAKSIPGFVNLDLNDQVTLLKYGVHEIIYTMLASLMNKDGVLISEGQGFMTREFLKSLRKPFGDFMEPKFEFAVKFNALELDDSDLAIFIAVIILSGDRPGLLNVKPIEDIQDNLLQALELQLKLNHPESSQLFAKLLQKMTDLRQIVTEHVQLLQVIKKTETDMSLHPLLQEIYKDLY
Retinoic acid receptor alpha (Homo sapiens), sequence (P10276 whole entry, looked up, the tested form may be a part): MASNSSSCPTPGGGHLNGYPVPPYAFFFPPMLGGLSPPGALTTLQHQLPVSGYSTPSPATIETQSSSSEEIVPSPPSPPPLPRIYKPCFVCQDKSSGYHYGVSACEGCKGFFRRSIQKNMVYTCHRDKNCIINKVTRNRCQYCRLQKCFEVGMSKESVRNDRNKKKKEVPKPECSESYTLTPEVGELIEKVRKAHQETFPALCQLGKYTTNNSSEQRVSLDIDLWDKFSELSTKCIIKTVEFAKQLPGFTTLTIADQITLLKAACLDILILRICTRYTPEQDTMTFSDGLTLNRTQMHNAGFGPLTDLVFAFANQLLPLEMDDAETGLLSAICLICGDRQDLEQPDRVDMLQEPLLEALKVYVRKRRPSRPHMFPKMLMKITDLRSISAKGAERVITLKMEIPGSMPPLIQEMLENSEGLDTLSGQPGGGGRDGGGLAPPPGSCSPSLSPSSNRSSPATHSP
human Retinoic Acid Receptor beta (RARb), RARB (gene 5915), sequence (P10826 whole entry, looked up, the tested form may be a part): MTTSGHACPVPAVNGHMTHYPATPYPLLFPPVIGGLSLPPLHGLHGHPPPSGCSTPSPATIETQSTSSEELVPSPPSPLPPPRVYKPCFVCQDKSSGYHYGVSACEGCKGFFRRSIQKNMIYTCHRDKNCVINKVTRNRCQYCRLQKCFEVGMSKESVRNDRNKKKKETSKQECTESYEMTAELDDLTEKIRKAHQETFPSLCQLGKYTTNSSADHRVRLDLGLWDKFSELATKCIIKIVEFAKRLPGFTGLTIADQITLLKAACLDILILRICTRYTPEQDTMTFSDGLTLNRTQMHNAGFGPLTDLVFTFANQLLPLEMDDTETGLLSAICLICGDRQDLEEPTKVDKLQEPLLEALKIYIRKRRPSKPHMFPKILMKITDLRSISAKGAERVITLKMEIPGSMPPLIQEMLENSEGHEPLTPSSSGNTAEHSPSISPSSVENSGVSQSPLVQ
human Peroxisome Proliferator-activated Receptor delta (PPARd), PPARD (gene 5467), sequence (Q03181 whole entry, looked up, the tested form may be a part): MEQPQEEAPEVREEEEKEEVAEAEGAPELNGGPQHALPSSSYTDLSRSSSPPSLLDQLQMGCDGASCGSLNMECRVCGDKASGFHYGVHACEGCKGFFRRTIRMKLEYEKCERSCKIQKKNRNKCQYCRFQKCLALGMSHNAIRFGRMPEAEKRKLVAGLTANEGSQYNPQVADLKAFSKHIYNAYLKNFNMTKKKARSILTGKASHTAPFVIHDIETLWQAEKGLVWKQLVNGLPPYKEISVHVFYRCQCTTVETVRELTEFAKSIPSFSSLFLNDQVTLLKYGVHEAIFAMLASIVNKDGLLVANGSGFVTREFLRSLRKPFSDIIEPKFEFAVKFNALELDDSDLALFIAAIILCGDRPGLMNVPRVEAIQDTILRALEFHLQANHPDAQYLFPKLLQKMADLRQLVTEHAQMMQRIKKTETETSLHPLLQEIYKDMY

CCOC(=O)CC(=O)C(F)(F)C(F)(F)F
not listed: [17] | [18] | [19] | [20]
inactive: all other assays above

COC(F)(C(F)F)C(F)(F)F (stereo not given)
not listed: [16] | [18] | [19] | [20]
inactive: all other assays above

OCCCC(F)(F)C(F)(F)C(F)(F)C(F)(F)C(F)(F)C(F)(F)C(F)(F)C(F)(F)F
active: [7] 30.7 µM | [8] 13.1 µM and 26.1 µM | [9] 19.6 µM and 42.2 µM | [10] 39.9 µM and 46 µM | [11] 18.9 µM and 31.8 µM | [12] 22.4 µM and 45.5 µM | [13] 7.56 µM and 9.56 µM
not listed: [19] | [20]
inactive: all other assays above

FC(F)(F)C(F)(F)C(F)(F)C(F)(F)C(F)(F)C(F)(F)C(F)(F)CCI
active: [5] 30.6 µM
not listed: [14] | [16] | [17] | [18] | [20]
inactive: all other assays above

COc1ccccc1C=O
inactive: [1] | [2] | [3] | [4] | [5] | [6] | [7] | [19] | [20]

O=C(O)C(F)(F)C(F)(F)C(F)(F)C(=O)O
active: [14] 84.1 µM
not listed: [15] | [17] | [18] | [20]
inactive: all other assays above

CCN(CC)c1ccc(C=O)cc1
active: [15] 27.7 µM
not listed: [16] | [17] | [18] | [19] | [20]
inactive: all other assays above
